For 41 molecules, Potency and activation results are on record in PubChem BioAssay (Tox21).

The experiment concerns the target Beta-2 adrenergic receptor (Homo sapiens) (UniProt P07550). Description: Adrenergic beta2 receptor (ADRB2) small molecule agonists, cell-based qHTS assay (AID 1963593).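 Also: CHO cells stably overexpressing human ADRB2.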 The gist of the method: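 CHO cells stably over-expressing ADRB2 were plated overnight at 37C, then dosed with compounds plus a stimulation mix containing 100uM IBMX and 25uM Ro-20-1724 for 0.5hr at room temperature. cAMP was measured by HTRF competition, 1hr.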

Inconclusive results are not listed. Entries that show only a call come without a potency. A number with no mark means an inactive call. The source made the active and inactive calls. Calls follow the shape of the full dose curve.

Sequence of Beta-2 adrenergic receptor (Homo sapiens) (P07550 whole entry, looked up): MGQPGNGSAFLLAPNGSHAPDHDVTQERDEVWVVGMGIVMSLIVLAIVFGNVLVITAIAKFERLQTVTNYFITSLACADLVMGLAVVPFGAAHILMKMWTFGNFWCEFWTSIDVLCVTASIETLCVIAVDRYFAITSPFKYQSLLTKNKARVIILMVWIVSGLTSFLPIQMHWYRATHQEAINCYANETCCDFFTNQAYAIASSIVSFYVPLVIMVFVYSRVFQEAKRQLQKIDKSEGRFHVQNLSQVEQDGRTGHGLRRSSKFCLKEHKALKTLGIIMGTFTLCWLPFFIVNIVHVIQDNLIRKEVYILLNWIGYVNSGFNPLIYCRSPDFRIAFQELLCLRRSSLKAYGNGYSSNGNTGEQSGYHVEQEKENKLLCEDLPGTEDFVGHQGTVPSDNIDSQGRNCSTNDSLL

On to `CC(Cc1ccccc1)NCCn1cnc2c1c(=O)n(C)c(=O)n2C` (stereo unspecified), for which the Potency result is “inactive”.
With `CN(C)c1ccc(N=Nc2ccccc2)cc1`, the Potency entry was “inactive”.
On the same count and under the same terms, the value for `COC(=O)N(C(=O)N1CO[C@@]2(C(=O)OC)Cc3cc(Cl)ccc3C2=N1)c1ccc(OC(F)(F)F)cc1` was “inactive”; that for `O=C(NC(=O)c1c(F)cccc1F)Nc1cc(Cl)c(Oc2ncc(C(F)(F)F)cc2Cl)c(Cl)c1` was “inactive”; that for `CCC[CH2][Sn]([CH2]CCC)([O]C(C)=O)[O]C(C)=O` was “inactive”.
Take `CCOC(=O)NC(C)(C)Cc1ccc(Cl)cc1`: the Potency result is “inactive”.
Still for that read-out and setting: the value for `C=CC(=O)N(C)C` was “inactive”; that for `CCC(=O)C(CCN(C)C)(c1ccccc1)c1ccccc1` was “inactive”.
On the same count and under the same terms, the value for `N#CCCSCCC#N` was “inactive”; that for `CCCCc1ccc(O)cc1` was “inactive”.
On the same count and under the same terms, the value for `N[C@@H]1C[C@H]1c1ccccc1` was “inactive”; that for `Oc1ccccc1Br` was “inactive”.
In the case of `C[N+](C)(C)CCOC(=O)C(O)(c1ccccc1)c1ccccc1`, the Potency entry was “inactive”.
Still for that read-out and setting: the value for `CN(CCCC(O)c1cccnc1)N=O` (stereo unspecified) was “inactive”; that for `CCN(CCO)CCn1c(Cc2ccccc2)nc2c1c(=O)n(C)c(=O)n2C` was “inactive”; that for `CC(C)[N+](=O)[O-]` was “inactive”.
Take `CCCCOC(C)=O`: the Potency entry is “inactive”.
In the case of `CC(=O)OCC1=C(C(=O)O)N2C(=O)[C@@H](N)[C@H]2SC1`, the activation is 15.1% [at 19 µM].
In the case of `Nc1n[nH]c(N)n1`, the Potency result was “inactive”.
The same measure, in the same setting: the value for `O=C(NC(=O)c1c(F)cccc1F)Nc1cc(Cl)c(F)c(Cl)c1F` was “inactive”; that for `CCCCS(=O)(=O)Cl` was “inactive”.
Same read-out and setting: the value for `O=C(O)c1cc(I)cc(I)c1I` was “inactive”; that for `CCN[C@@H](C)Cc1ccccc1` was “inactive”; that for `C[C@]12CC[C@H]3[C@@H](CCC4=CC(=O)CC[C@@]43C)[C@@H]1CC[C@@H]2C(=O)O` was “inactive”.
Same read-out and setting: next, `COC(=O)C(C)Oc1ccc(Oc2ccc(Cl)cc2Cl)cc1` (stereo unspecified): “inactive”.
For the molecule `CCOC(=O)c1ncn2c1CN(C)C(=O)c1c(I)cccc1-2`, the Potency result is “inactive”.
As for `Cc1cccc(Cc2cnc[nH]2)c1C`, the Potency result is “inactive”.
Still for that read-out and setting: next, `CCCC[N+]1(C)[C@@H]2CC(OC(=O)[C@H](CO)c3ccccc3)C[C@H]1[C@@H]1O[C@@H]12` (stereo partly specified): “inactive”.
The same measure, in the same setting: the value for `CC1(c2ccc(Oc3ccccc3)cc2)OC(=O)N(Nc2ccccc2)C1=O` (stereo unspecified) was “inactive”; that for `C1CCNCC1` was “inactive”; that for `CCN(CC)C(=O)Cl` was “inactive”.
Same read-out and setting: next, `CCOC(=O)NC(=S)Nc1ccccc1NC(=S)NC(=O)OCC`: “inactive”.
Regarding `Cn1cc(C2=C(c3cn(C4CCN(Cc5ccccn5)CC4)c4ccccc34)C(=O)NC2=O)c2ccccc21`, the Potency result was “inactive”.
Same read-out and setting: the value for `Cc1ccccc1C(=O)Nc1cccc(OC(C)C)c1` was “inactive”; that for `ClC=C(Cl)Cl` was “inactive”; that for `CCC1(c2ccccc2)C(=O)N=C(O)NC1=O` (stereo unspecified) was “inactive”.
On to `COC(=O)N(C(=O)N1COC2(C(=O)OC)Cc3cc(Cl)ccc3C2=N1)c1ccc(OC(F)(F)F)cc1` (stereo unspecified), for which the Potency entry is “inactive”.
Same read-out and setting: next, `CC(Cl)(Cl)[N+](=O)[O-]`: “inactive”; `CC(=O)CCc1ccc2c(c1)OCO2`: “inactive”.
The same measure, in the same setting: next, `CCCCCCCCCC(=O)O[C@H]1CC[C@H]2[C@@H]3CCC4=CC(=O)CC[C@@H]4[C@H]3CC[C@]12C`: “inactive”; `[As]#[In]`: “inactive”.
